Screen size: about 310,000 compounds; about 14,000 (4.5%) showed an effect of 50% or more. Effects have a minus sign here. The full list was thinned out, with strong results kept by preference.
Biological target: human ether-à-go-go-related gene (hERG) potassium channel (human, UniProt Q12809)
Assay: primary screen, population patch clamp on CHO cells stably expressing hERG; higher = less effect of the substance
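Further: peak tail current of the secondary pulse compared with the same well before compound.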

Chain of human ether-à-go-go-related gene (hERG) potassium channel (Q12809 whole entry, looked up): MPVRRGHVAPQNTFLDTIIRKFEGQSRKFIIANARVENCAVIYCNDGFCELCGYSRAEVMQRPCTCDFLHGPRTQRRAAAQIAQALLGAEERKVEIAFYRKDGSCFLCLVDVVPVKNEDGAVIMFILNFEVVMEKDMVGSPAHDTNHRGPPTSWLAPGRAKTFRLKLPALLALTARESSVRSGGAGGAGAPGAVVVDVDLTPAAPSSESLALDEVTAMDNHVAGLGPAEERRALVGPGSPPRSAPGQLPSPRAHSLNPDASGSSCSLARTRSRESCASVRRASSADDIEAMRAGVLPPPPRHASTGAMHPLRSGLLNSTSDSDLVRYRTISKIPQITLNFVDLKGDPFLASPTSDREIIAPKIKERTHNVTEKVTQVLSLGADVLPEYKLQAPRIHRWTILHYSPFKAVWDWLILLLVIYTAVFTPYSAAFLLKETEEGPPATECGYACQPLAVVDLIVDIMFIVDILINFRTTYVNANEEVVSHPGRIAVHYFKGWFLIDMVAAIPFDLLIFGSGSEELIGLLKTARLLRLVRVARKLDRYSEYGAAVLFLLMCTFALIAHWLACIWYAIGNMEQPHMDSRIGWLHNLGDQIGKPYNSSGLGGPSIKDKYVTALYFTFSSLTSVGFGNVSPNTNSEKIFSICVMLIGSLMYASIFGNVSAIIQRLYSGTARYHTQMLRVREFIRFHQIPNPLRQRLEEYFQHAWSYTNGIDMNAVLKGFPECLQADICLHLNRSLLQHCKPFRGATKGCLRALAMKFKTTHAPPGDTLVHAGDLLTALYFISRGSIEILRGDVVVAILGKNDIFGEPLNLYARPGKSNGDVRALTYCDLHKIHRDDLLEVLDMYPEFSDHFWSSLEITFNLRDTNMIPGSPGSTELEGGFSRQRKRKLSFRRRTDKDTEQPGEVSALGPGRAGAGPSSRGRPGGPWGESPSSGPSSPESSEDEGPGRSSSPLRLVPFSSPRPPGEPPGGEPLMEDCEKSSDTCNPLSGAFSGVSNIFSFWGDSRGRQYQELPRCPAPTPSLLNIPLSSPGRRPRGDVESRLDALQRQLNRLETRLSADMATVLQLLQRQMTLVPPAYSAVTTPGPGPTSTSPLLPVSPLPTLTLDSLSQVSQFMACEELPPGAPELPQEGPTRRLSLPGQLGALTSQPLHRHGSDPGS

SMILES	hERG current change (%, negative = inhibition) at 10uM [%]
COc1cc2ncnc(NCc3ccc(Cl)cc3)c2cc1OC	-31.2
Cc1oc(-c2ccc(Cl)cc2)nc1CN1CCC(C(=O)N2CCN(Cc3ccccc3)CC2)CC1	-69.1
C/C=C/c1ccc(OCC(=O)Nc2cc(OC)c(OC)c(OC)c2)c(OC)c1	-3.16
N#Cc1ccccc1NC(=O)CN1CCN(c2ccccn2)CC1	-29.8
CCN(CC(=O)Nc1ccc(NC(C)=O)cc1)C(=O)c1ccc(NC2CC2)c([N+](=O)[O-])c1	-46.1
Cc1ccc(C(=O)Nc2cccc(O)c2)cc1S(=O)(=O)N1CCCCCC1	11.2
COC(=O)C1CCN(C(=O)c2cc3c(=O)n4cccc(C)c4nc3n2Cc2ccccc2)CC1	13.2
Cn1c(=O)c2c(SCc3ccccn3)nc(CC(C)(C)C)nc2n(C)c1=O	-79.4
Cc1ccc(OCC(O)CN2CCCC2)cc1 (centres unmarked)	11.5
c1ccc(NC2=NCCN2CCCC2CCCCC2)cc1	-47.6
COc1ccc(-n2ccc3ccccc32)cc1	13
Cc1nc(N2CCNCC2)c2c3c(sc2n1)CCCC3	-2.23
COc1ccc(/C(C)=N/NC(=O)CNC(=O)c2ccncc2)c(OC)c1	3.47
COc1ccc(-c2[nH]n(-c3ccc([N+](=O)[O-])cc3)c(=O)c2C=NCc2ccncc2)cc1	-3.44
NNC(=O)c1ccc(Cn2cccn2)o1	5.58
N#Cc1ccccc1OCC(=O)Nc1cccc(S(=O)(=O)N2CCCC2)c1	5.17
Cc1ccsc1C(=O)C1CCCN(Cc2ccn[nH]2)C1 (centres unmarked)	6.96
CCOC(CNc1cc(C)nc2c(-c3ccccc3OC)c(C)nn12)OCC	8.64
CCOC(=O)c1c(C)n(-c2ccc(OC)cc2)c2ccc(O)c(CN(C)C)c12.Cl	-74.2
c1ccc(-c2[nH]ncc2CN2CCN(Cc3ccc4c(c3)OCO4)CC2)cc1	-37.9
CCc1ccccc1NC(=S)N(CCN1CCCCC1)Cc1ccco1	-46.7
Cn1c(N)c(C(=O)COC(=O)CC2CC3CCC2C3)c(=O)n(C)c1=O (centres unmarked)	-64.4
Cc1c(N2C(=O)/C(=C\C3CC=CCC3)SC2=S)c(=O)n(-c2ccccc2)n1C (centres unmarked)	-6.68

Source: article PMC4336329 (PLoS ONE, 2015)
